# Most compounds without a hit are left out; they make up all but 3.6% or so of the library.
# Tau fil binding = qHTS Assay for Tau Filament Binding | Microtubule-associated protein tau (Homo sapiens), P10636 | recombinant tau filaments, thioflavin S fluorescence, 15 h; filaments grown with octadecylsulfate alongside compound | Potency, µM (highest dose often 57.1 µM), for the others: at the top dose activity change, negative = inhibition | 71,000 compounds, 2% hits;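 note: % is set by controls: 0 for no effect and ±100 for the full control effect; actives lower thioflavin S fluorescence by blocking filaments or displacing dye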
# Target sequence (P10636 whole entry, looked up): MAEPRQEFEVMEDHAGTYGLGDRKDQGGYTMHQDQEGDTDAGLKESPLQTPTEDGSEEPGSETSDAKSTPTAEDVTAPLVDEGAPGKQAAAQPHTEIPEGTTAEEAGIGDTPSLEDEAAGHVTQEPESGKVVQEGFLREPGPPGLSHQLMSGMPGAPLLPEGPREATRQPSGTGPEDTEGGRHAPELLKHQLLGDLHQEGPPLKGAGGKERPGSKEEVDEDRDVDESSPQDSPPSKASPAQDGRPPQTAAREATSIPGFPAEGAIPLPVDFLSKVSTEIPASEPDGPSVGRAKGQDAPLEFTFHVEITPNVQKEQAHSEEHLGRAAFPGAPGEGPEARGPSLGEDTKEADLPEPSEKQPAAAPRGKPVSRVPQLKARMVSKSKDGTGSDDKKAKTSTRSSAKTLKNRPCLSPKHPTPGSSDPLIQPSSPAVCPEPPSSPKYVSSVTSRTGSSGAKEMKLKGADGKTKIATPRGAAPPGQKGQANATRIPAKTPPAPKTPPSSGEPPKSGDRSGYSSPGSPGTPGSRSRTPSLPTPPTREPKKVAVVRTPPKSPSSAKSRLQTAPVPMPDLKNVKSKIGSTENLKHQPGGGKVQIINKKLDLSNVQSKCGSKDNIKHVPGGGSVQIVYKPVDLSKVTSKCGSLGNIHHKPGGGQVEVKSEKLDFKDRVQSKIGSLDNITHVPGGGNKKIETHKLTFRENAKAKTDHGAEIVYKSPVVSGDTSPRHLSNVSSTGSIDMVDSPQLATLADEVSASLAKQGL
#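 Quantitative HTS: thioflavine S signal from ODS-induced tau filaments, excited at 450 nm, emission 510 nm. Conditions: 1 uM tau, 30 uM ODS, 15 h at 37 C, pH 7.4.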
# 15-hLO inh = qHTS Assay for Inhibitors of 15-hLO (15-human lipoxygenase). purified 15hLO-1, xylenol orange hydroperoxide absorbance. Potency, µM (doses to about 57.1 µM), inactives show top-dose activity change, negative = inhibition, hits mostly inhibitors. 74,000 compounds, 1.4% hits; note: % is set by controls: 0 for no effect and ±100 for the full control effect; nearly all actives have a fitted effect of over 55% in size
#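 Purified human 15hLO-1 (40 nM) in 25 mM Hepes pH 7.5, 0.01% Triton X-100, preincubated 15 min RT with compound, then 50 uM arachidonic acid for 6 min. Hydroperoxide read by ferrous/xylenol orange, 30 min; 573/405 nm absorbance ratio gave progress.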
# CRE-bla Fsk = Cell signaling CRE-BLA (Fsk stim). CHO CRE-bla reporter (cAMP response element driving beta-lactamase), forskolin EC10, beta-lactamase ratio. Potency, µM (highest dose often 38.2 µM), inactives show at the top dose activity change, negative = inhibition, usual class: activators. 71,000 compounds, 2.5% hits. AID 662, 2007; active = well fitted activation curve with a large enough effect in the signal ratio, with a control signal flat, not every such curve was filed as active; inconclusive = small, poorly fitted or top-dose-only effect, or effect the other way, or a change in a side signal; the % refers to the signal ratio; note: % of control where 0% means no effect
#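 Cells were plated overnight at 37 °C, exposed to compound titrations plus EC10 NKH 477 for 3 h, then given CCF4 dye for 2 h at room temperature. Blue/green (460/530 nm) ratio was converted to %Activity and AC50 values calculated.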
# Hsp90 Hop PPI = qHTS Assay for Disrupters of an Hsp90 Co-Chaperone Interaction. Hsp90 C-terminal peptide / TPR2A (Hop) interaction, human. AlphaScreen TPR2A-His6 binding biotin-Hsp90 C-terminal peptide. Potency, µM (doses to about 57 µM), inactives show at the top dose activity change, negative = inhibition. 71,000 compounds, 0.44% hits. AID 595, 2007; active = well fitted curve in either direction with a large enough effect; inconclusive = small, poorly fitted or top-dose-only effect, or another doubt; note: % is set by controls: 0 for no effect and ±100 for the full control effect
# IkB sig inh = IkB Signaling | 110,000 compounds, 0.04% hits | ABC-DLBCL IkBa-CBG/CBR dual luciferase ratio, 4 h; response scale: scaled: untreated 0%, proteasome inhibitor 100% | Potency, µM (series often up to 57.1 µM), without a hit: at the top dose IkBa stabilization activation; active = well fitted curve in the direction sought with a large enough effect in the signal ratio, not every such curve was filed as active; inconclusive = small, poorly fitted or top-dose-only effect, or a change in a side signal; the % refers to the signal ratio;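 note: the direction sought is a rising ratio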
#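 In this assay, an IκBα–CBG68 fusion accumulates when IKK-driven degradation is blocked; native CBR normalizes for cell number. OCI-Ly3 cells were treated 4 h with compound and doxycycline, then green and red light read after Chroma-Glo addition.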
# * = called active by the depositor; i = inactive; u = inconclusive; x = no result shown; ! = repeats disagree; [ ] = remark or other dose. Unless noted, calls come from the whole dose curve; as a rule, active = well fitted curve in the direction sought with a large enough effect; inconclusive = small, poorly fitted or top-dose-only effect, or another doubt; inactive = no such curve, though single readings can be large; an effect the other way counts as inactive or inconclusive. Potency is the fitted concentration of half-maximal effect.
SMILES,Tau fil binding,15-hLO inh,CRE-bla Fsk,Hsp90 Hop PPI,IkB sig inh
Cn1c(=O)[nH]c(=O)c2c1nc(Br)n2CCCSc1nc2ccccc2o1,-1%,-1%,10µM*,1%,u
COc1ccc(O)c(/C=c2/sc3nc4cc(C)c(C)cc4n3c2=O)c1,189%,u,u,-1%,u
CCNc1nc(CC)nc2c1oc1ccccc12,4%,-8%,7.9µM*,0%,-1%
CN=c1nc(-c2ccccc2)n(-c2ccccc2)s1,-2%,0.79µM*,2%,-8%,u
COc1ccc(-c2nnc(SCC(=O)Oc3c(C)cccc3C)o2)cc1OC,x,x,x,x,2%
CCNc1ncc2nc(C)c(=O)n(CCC#N)c2n1,-1%,2%,13µM*,-1%,2%[11.4 µM]
Cc1ccc(CNc2cc(-c3nn4c(C)nnc4s3)ccc2C)s1,132%,-2%,20µM*,2%,-2%
CC12C=C(/C=C/c3ccccc3)C(C)(C1)C(c1ccccc1)CC2=O (stereo unspecified),x,2%[11.4 µM],x,x,x
CCOC(=O)CCCCCCCCCCCCC1C=CCC1 (stereo unspecified),x,13µM*,x,x,x
OC(CCN1CCOCC1)(c1ccc(Cl)cc1)C1CCCCC1 (stereo unspecified),20µM*,-5%,u,0%,-2%
Cc1cc(F)ccc1NC(=O)C1CCCN(S(=O)(=O)c2ccc3c(c2)CCCC(=O)N3)C1 (stereo unspecified),x,x,x,x,0%
COc1cc(C2Nc3ccc4ncccc4c3C3=C2C(=O)CCC3)cc(OC)c1O (stereo unspecified),21%,-3%,u,-8%,2%
CCOc1ccc(C2c3[nH]c4ccccc4c3CCN2C(=O)CCc2ccccc2)cc1 (stereo unspecified),x,x,x,x,4%
O=C(OCC#CCSc1nnc(-c2ccc(Br)cc2)o1)c1ccco1,23%,3.2µM*,u,20%,4%
Cc1ccsc1C1NC(=O)c2c(sc3c2CCN(C)C3)N1 (stereo unspecified),i,u,10%,u,-2%
c1ccc(CSc2nnc3c(n2)OC(c2ccco2)Nc2ccccc2-3)cc1 (stereo unspecified),4µM*,-10%[11.4 µM],30%[7.6 µM],-12%[11 µM],u
CN(C)CC(C)(C)CN1c2ccccc2Sc2ccccc21,-29%[11.4 µM],8%[11.4 µM],-10%[7.6 µM],-9%[11 µM],1%[11.4 µM]
Cn1c(NCc2cccc(Br)c2)nc2ccccc21,7%,10µM*,23%,-9%,5%
COc1ccc(S(=O)(=O)C(C#N)c2nc3ccccc3nc2N2CCCCC2)cc1 (stereo unspecified),-24%,-22%,u,-3%,4%
Cn1c(C(=O)NCc2ccc3c(c2)OCO3)cc2sccc21,6%,-18%,-2%,-4%,2%
O=C(CSc1ncc2c(n1)-c1ccccc1N(Cc1ccc(F)cc1)S2(=O)=O)NCCc1ccccc1,x,x,x,x,0%
COc1ccc(-c2nc3cnc(Oc4cccc(Cl)c4)nc3n(C3CC3)c2=O)cc1,16%,3%,3.2µM*,-4%,-1%[11.4 µM]
CCCCNC(=O)CSc1nc2ccc(N3CCOCC3)cc2c(=O)n1CCc1ccccc1,-28%,25µM*,18%,0%,2%
O=C(C1CCCN1S(=O)(=O)c1cccc2cccnc12)N1CCc2ccccc2C1 (stereo unspecified),26%,25µM*,-7%,-5%[2.3 µM],-3%
CC(C)c1ccc(S(=O)(=O)Nc2cc3c(cc2NCc2ccccc2)n(C)c(=O)n3C)cc1,x,x,x,x,22%
SMILES,Tau fil binding,15-hLO inh,CRE-bla Fsk,Hsp90 Hop PPI,IkB sig inh
COc1cccc(Cn2c(=O)c(CCc3ccccc3)nc3cnc(N4CCNCC4)nc32)c1,99%,8%,u,-6%,1%[11.4 µM]
Cc1cc(C(F)F)n2nc(C(=O)Nc3cccc(Cl)c3C)nc2n1,x,x,x,x,-2%
CC(C)COC(=O)n1c(SCC(=O)N(C)C)nc2ccccc21,10%,5%,13µM*,0%,u
CCc1nnc(NC(=O)CSc2nnc(-c3ccoc3C)n2-c2cccc(C)c2)s1,10%,-2%,u,0%,1%
N#Cc1c(-c2ccco2)c2c([nH]c1=S)CCCC2,32µM*,16µM*,5%,-7%,0%
CC(c1ccccc1)C1C(C#N)=C(N)SC(N)=C1C#N (stereo unspecified),-3%,-13%,-6%,-3%,3%
O=C(Nc1ccc2c(c1)OCCO2)C1CCN(S(=O)(=O)c2cccs2)CC1,-2%,1%,u,5%,0%
Cc1cccc(N2CCN(C(=O)C3CCN(S(=O)(=O)c4cccc5cccnc45)CC3)CC2C)c1 (stereo unspecified),-3%,-16%,u,-12%,u
COc1nc(Nc2ccc(O)cc2)nc(OC(C(F)(F)F)C(F)(F)F)n1,-11%,25µM*,25%,6%,2%
COc1ccc(Nc2ccc3c(c2)=NC2(CCCCC2)[N+]=3[O-])cc1,16µM*,u,-10%,u,u
COc1ccc(CCNC(=O)c2c[nH]c3ccccc3c2=O)cc1OC,17%,-5%,10µM*,-5%,0%
CCC(=O)c1ccc2c(c1)N(CCCN(C)C)c1ccccc1S2,u,2%,4%,-2%,-10%
COc1cc2c(=O)n(Cc3ccco3)c(=O)n(CC(=O)c3cccc(Br)c3)c2cc1OC,i,-7%,4µM*,-7%,1%
C=CC1=C(C)/C(=C/c2[nH]c(Cc3[nH]c(/C=C4\NC(=O)C(C)=C4C=C)c(C)c3CCC(=O)O)c(CCC(=O)O)c2C)NC1=O,x,-19%,x,x,x
CCOC(=O)c1sc(N2C(=O)c3oc4ccc(C)cc4c(=O)c3C2c2ccccc2F)nc1C (stereo unspecified),x,x,x,x,1%
COc1ccc(S(=O)(=O)NCCc2sc3nc(-c4ccc(C)cc4)nn3c2C)cc1C,x,x,x,x,-2%
O=C(O)CCn1c(=O)c2cccn2c2cccnc21,x,x,x,x,0%
CCc1ccc(C2c3c(oc4cc(C)c(C)cc4c3=O)C(=O)N2c2nc(C)c(C(=O)OC)s2)cc1 (stereo unspecified),x,x,x,x,1%
CCN(CCO)c1ccc(-n2c(N)c(C(=O)OC)c3nc4ccccc4nc32)cc1,-6%,-22%,21%,-6%,0%
CCN1C(=O)c2cccc3c(S(=O)(=O)Nc4ccccn4)ccc1c23,1%,0%,u,2%,9%
c1csc(-c2nc3nc4ccccc4nc3n2Cc2ccc3c(c2)OCO3)c1,3.2µM*,-22%,10µM*,29%,-2%
